From PubChem BioAssay (NCATS) come the findings set out here.

Assay [1] deals with Vitamin D3 receptor (Homo sapiens) (UniProt P11473). Kind of assay: qHTS assay for small molecule agonists of vitamin D receptor signaling (AID 588543).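 Also: 0% = DMSO basal and 100% = reference agonist control.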 Particulars: HEK293T VDR-UAS-bla, beta-lactamase ratio, 16 h; series mostly up to 76.8 µM. In short, it runs like this:
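β-lactamase reporter, VDR-UAS-bla HEK293T, agonist mode. Cells plated 5 h at 37 °C, compound titration 16 h at 37 °C, CCF4 dye 2 h RT, ratio 460/530 nm. Hill fit → EC50, efficacy vs 50 nM 1α,25-(OH)2D3.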
A general note: Quantitative high-throughput screening tests each substance at several concentrations.

In assay [2] the target is Peroxisome proliferator-activated receptor gamma (Homo sapiens) (UniProt P37231). Kind of assay: qHTS assay for small molecule agonists of peroxisome proliferator-activated receptor gamma signaling (AID 588536; active = well fitted curve in the direction sought with a large enough effect in the signal ratio, with a control signal flat, not every such curve was filed as active; the % refers to the signal ratio;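 also: 0% = DMSO basal wells and 100% = rosiglitazone at 2 µM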). Particulars: HEK293 PPARg-UAS-bla, beta-lactamase ratio, 16 h, percent of rosiglitazone response, DMSO as zero; series mostly up to 76.7 µM. The procedure, abridged: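 Cells were plated and held 6–6.5 h at 37 C, then compounds were added as a titration series. After a further 16 h, CCF4 dye was loaded for 2 h at room temperature and emission at 460/530 nm recorded.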

Assay [3] concerns the target Vitamin D3 receptor (Homo sapiens) (UniProt P11473). Kind of assay: qHTS assay for small molecule antagonists of vitamin D receptor signaling (AID 588541). Also: potency is read from the fitted curve at half-maximal effect. The note with it: HEK293T VDR-UAS-bla, beta-lactamase ratio, antagonist mode; series mostly up to 76.7 µM. In short, it runs like this:
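VDR-UAS-bla HEK293T cells (2000/well, 2% charcoal-stripped FBS) were treated with titrated compounds plus 1-alpha,25-dihydroxyvitamin D3 (50 nM or 3 nM final) for 16 h at 37 C. CCF4 beta-lactamase fluorescence was read; Hill fits gave IC50.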

Assay [4] is described as follows: qHTS assay for small molecule antagonists of peroxisome proliferator-activated receptor delta signaling (AID 588535; active = well fitted inhibition curve with a large enough effect in the signal ratio, with a control signal flat, not every such curve was filed as active; the % refers to the signal ratio; also: potency is read from the fitted curve at half-maximal effect;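 as to max response: cells co-treated with a PPAR-delta agonist as stimulator during compound exposure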). Particulars: HEK293T PPARd-UAS-bla, beta-lactamase FRET ratio, 18 h; 460 nm channel. In short, it runs like this: (§1)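 Inhibition of PPAR-delta response element-driven beta-lactamase expression is measured in HEK293T cells exposed to a compound titration series for 18 hrs at 37 C. Half-maximal inhibition comes from Hill equation fitting.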

Assay [5] deals with Peroxisome proliferator-activated receptor delta (Homo sapiens) (UniProt Q03181). The description is as above. Particulars: HEK293T PPARd-UAS-bla, beta-lactamase FRET ratio, 18 h; series mostly up to 76.7 µM. The procedure, abridged: as §1
Assay [6] can be described thus: qHTS assay for small molecule agonists of retinoid X receptor alpha signaling (AID 588544). The note with it: HEK293T RXRa-UAS-bla, beta-lactamase reporter, 18 h; 530 nm emission.
The target of assay [7] is Retinoic acid receptor RXR-alpha (Homo sapiens) (UniProt P19793). The assay is described as above. Particulars: HEK293T RXRa-UAS-bla, beta-lactamase reporter, 18 h; series mostly up to 76.7 µM.
The target in assay [8] is Thyroid hormone receptor beta (Homo sapiens) (UniProt P10828). Kind of assay: qHTS assay for small molecule agonists of thyroid hormone receptor beta signaling (AID 588545).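 Also: 0% = DMSO only and 100% = 10 nM T3.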 Particulars: TR-UAS-bla GripTite HEK 293, beta-lactamase ratio, agonist mode, 18 h, percent of T3 response, DMSO as zero; series mostly up to 76.7 µM. In short, it runs like this:
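Stimulation of a TR-driven beta-lactamase reporter was quantified in GripTite HEK 293 cells. Compound series ran for 18 hrs; curves were normalized to T3 and DMSO controls and fitted to yield EC50.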

Assay [9] deals with Glucocorticoid receptor (Homo sapiens) (UniProt P04150). In words: qHTS assay for small molecule antagonists of glucocorticoid receptor signaling (AID 588533; active = well fitted inhibition curve with a large enough effect in the signal ratio, with a control signal flat, not every such curve was filed as active; the % refers to the signal ratio;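 also: cells stimulated with 2 nM dexamethasone as agonist; % is scaled to controls: 0 for no effect and ±100 for the full control effect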). The note with it: HeLa MMTV-bla, GRE beta-lactamase ratio, antagonist mode, 18 h; series mostly up to 76.8 µM. The procedure, abridged:
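Antagonist-mode qHTS: compound titrations added to GRE-bla HeLa cells, then dexamethasone 2 nM final; 18 h, 37 C. CCF4 FRET fluorescence normalized to dexamethasone and DMSO; IC50 from Hill fit.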

Assay [10] has as its target Peroxisome proliferator-activated receptor gamma (Homo sapiens) (UniProt P37231). In words: qHTS assay for small molecule antagonists of peroxisome proliferator-activated receptor gamma signaling (AID 588537; active = well fitted inhibition curve with a large enough effect in the signal ratio, with a control signal flat, not every such curve was filed as active; the % refers to the signal ratio;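 also: reporter cells co-stimulated with 50 nM rosiglitazone agonist during compound treatment; % of control where 0% means no effect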). The note with it: HEK293 PPARg-UAS-bla, beta-lactamase ratio, antagonist mode; series mostly up to 76.8 µM. The procedure, abridged: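 Compounds are tested as concentration series for inhibition of rosiglitazone-driven (50 nM) reporter expression in GeneBLAzer PPAR-gamma-UAS-bla HEK293 cells. After 16 h at 37 C, CCF4 substrate is added for 2 h at room temperature and blue/green fluorescence is measured.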

Several values for one entry are separate records, joined by “and”; a condition that tells them apart may be missing. Identical values can stand only once. Inconclusive results are not listed. Activity calls are given as the source filed them. Unless noted, calls follow the shape of the full dose curve.

Sequence of Peroxisome proliferator-activated receptor gamma (Homo sapiens) (P37231 whole entry, looked up): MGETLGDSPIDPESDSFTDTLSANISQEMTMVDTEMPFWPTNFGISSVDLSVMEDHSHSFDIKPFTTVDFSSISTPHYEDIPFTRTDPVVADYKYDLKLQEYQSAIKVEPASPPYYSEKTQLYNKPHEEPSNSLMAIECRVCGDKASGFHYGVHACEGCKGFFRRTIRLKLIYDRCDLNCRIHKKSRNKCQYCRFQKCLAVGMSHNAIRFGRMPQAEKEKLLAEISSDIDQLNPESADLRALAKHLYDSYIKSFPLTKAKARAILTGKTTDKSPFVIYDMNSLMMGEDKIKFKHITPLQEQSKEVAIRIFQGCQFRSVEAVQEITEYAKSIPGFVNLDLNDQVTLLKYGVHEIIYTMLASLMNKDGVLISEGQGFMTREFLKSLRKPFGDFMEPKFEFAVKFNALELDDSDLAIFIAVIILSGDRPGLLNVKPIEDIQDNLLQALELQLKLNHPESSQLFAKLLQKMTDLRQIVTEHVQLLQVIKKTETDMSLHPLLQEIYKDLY
Sequence of Retinoic acid receptor RXR-alpha (Homo sapiens) (P19793 whole entry, looked up): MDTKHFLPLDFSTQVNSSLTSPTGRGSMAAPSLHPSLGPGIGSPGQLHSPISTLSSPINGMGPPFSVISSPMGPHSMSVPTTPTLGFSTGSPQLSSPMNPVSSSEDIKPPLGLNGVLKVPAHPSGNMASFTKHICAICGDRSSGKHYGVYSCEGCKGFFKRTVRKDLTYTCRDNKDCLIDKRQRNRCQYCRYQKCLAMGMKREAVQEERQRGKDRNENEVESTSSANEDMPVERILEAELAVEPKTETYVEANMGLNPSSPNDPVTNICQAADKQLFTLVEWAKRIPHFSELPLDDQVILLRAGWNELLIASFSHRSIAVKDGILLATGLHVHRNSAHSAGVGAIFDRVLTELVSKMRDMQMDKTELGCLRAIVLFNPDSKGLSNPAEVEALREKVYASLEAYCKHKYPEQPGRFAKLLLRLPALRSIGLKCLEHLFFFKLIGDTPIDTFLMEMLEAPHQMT
Sequence of Glucocorticoid receptor (Homo sapiens) (P04150 whole entry, looked up): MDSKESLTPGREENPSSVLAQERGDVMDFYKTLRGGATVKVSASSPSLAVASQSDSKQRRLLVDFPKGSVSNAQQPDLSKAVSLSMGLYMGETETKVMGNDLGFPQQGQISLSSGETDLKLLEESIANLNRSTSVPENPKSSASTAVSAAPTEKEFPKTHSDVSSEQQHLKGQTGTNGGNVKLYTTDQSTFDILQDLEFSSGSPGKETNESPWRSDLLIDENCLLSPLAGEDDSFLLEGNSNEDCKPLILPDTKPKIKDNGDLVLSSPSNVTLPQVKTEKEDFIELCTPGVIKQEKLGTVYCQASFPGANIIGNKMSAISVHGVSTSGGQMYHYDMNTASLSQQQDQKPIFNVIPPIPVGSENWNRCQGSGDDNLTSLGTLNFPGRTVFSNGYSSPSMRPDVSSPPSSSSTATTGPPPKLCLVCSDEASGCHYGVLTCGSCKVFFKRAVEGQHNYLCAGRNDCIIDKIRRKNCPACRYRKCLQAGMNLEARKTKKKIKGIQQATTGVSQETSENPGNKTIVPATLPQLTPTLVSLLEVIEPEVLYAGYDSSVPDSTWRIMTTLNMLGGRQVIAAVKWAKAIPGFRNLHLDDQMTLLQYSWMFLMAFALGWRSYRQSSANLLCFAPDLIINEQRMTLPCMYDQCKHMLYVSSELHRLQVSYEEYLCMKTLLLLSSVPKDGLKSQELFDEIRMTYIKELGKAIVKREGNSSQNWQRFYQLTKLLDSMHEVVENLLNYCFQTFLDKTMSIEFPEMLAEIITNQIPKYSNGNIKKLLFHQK
Sequence of Thyroid hormone receptor beta (Homo sapiens) (P10828 whole entry, looked up): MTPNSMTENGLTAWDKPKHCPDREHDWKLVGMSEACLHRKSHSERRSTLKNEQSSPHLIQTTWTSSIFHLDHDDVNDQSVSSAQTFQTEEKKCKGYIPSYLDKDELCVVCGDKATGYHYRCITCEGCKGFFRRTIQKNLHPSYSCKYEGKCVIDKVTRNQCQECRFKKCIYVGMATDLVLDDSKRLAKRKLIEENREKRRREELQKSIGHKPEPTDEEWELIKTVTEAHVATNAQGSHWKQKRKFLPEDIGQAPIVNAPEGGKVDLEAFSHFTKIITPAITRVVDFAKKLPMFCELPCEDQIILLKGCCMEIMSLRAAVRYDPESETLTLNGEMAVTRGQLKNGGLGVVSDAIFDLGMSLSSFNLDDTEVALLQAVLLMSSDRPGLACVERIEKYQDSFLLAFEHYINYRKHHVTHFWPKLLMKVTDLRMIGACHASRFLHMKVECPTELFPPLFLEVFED
Sequence of Peroxisome proliferator-activated receptor delta (Homo sapiens) (Q03181 whole entry, looked up): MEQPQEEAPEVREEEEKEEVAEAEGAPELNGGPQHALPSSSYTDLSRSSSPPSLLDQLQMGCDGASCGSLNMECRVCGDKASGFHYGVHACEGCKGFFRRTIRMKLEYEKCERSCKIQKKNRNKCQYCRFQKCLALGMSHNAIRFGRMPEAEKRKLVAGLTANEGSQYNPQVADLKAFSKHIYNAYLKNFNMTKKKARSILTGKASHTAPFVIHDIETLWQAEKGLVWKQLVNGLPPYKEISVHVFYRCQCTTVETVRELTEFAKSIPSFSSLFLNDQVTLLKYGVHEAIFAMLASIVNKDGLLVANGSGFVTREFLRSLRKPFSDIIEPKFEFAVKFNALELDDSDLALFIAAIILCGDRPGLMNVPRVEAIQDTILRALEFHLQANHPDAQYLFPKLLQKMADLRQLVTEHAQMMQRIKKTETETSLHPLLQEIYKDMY

As to `Oc1c(Cl)cc(Cl)cc1Sc1cc(Cl)cc(Cl)c1O`, in assay [1], the outcome was inactive.

For `CC(=O)Oc1ccc(C(c2ccc(OC(C)=O)cc2)c2ccccn2)cc1`, the outcome in [2] and in assay [1] was inactive. Besides, in assay [3], the Potency entry is “inactive”.

Take `Oc1ccc(Cl)cc1Sc1cc(Cl)ccc1O`: the result in [2] and in assay [1] was inactive. Besides, the Potency result in assay [3] is “inactive”.

On to `CC(O)C(=O)O` (stereo not drawn), for which the max response in [4] is -0.0545%; in [6] it was -16.3%. For the same compound, the Potency result in [5] and in [3] was “inactive” in each case. For the same compound, the outcome in [1], in assay [7] and in assay [8] was inactive.

Turning to `Nc1ccc(C(=O)O)cc1`, the Potency result in assay [9], in assay [5] and in assay [10] was “inactive” throughout. Moreover, the max response turned out to be 41.6% in [4] and 0.621% in [6]. Besides, the result in assay [2], in assay [7] and in [8] was inactive.

Take `CC(O)(P(=O)(O)O)P(=O)(O)O`: the Potency result in [10] is “inactive”. Besides, the max response in [6] is -19.3%. Also, the result in [7] and in [8] was inactive.

Regarding `CCCCCCc1ccc(O)cc1O`, the Potency entry in assay [9] and in assay [3] was “inactive” throughout. For the same compound, the outcome in assay [2], in assay [1], in assay [7] and in [8] was inactive. In addition, in assay [6], the max response was -14.8% and 0.183%.

Turning to `Cc1cc(=O)n(-c2ccccc2)n1C`, the result in assay [2], in [1] and in assay [7] was inactive. The Potency entry in assay [10] and in assay [3] was “inactive” in each case. The max response in [6] was -30.7%.

Take `NC(=NCCCCCCN=C(N)/N=C(\N)Nc1ccc(Cl)cc1)/N=C(\N)Nc1ccc(Cl)cc1`: in assay [10], the Potency result is “inactive”. Moreover, the result in assay [8] was inactive.

On to `COc1cccc2c1C(=O)c1c(O)c3c(c(O)c1C2=O)C[C@@](O)(C(C)=O)C[C@@H]3O[C@H]1C[C@H](N)[C@H](O)[C@H](C)O1`, for which the Potency in [3] was 8.91 µM (active).

Turning to `O=C(O)CCCCC(=O)O`, the Potency result in assay [9], in [10] and in assay [3] was “inactive” each time. Further, the result in [2], in assay [1] and in [7] was inactive. In addition, the max response in [6] was -28.1%.

Regarding `COc1cccc2c1C(=O)c1c(O)c3c(c(O)c1C2=O)C[C@@](O)(C(=O)CO)C[C@@H]3O[C@H]1C[C@H](N)[C@H](O)[C@H](C)O1`, in [4], the max response was -92.6%. Further, the Potency in assay [5] was 1.41 µM (active). The result in [1] and in [8] was inactive.
